Measurements: PubChem BioAssay AID720519 (National Center for Advancing Translational Sciences (NCATS), 2013)
Records with an inconclusive call do not appear. Values without a mark were called inactive. Calls of active or inactive are those of the source. Calls come from the whole dose curve; as a rule, active = well fitted activation curve with a large enough effect; inconclusive = small, poorly fitted or top-dose-only effect; inactive = flat fitted curve, though single readings scatter.

Experiment: qHTS for Inhibitors of Cell Surface uPA Generation: Confirmatory Assay for Cherry-picked Compounds; for inhibition: 0% is about no effect
Conditions: cell surface uPA activity generation, qHTS confirmation; series mostly up to 115 µM; inhibition: at the top concentration
In short: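 RAW 264.7 cells at 4000/well, incubated overnight, then treated with compounds. After 24 h at 37 C, viability was read by ATPlite luminescence. An increase in signal indicates blocked uPA-dependent LF entry.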
Potency is the fitted concentration of half-maximal effect.

| SMILES | inhibition [%] | Potency |
| --- | --- | --- |
| CC(=O)c1ccc2c(c1)c1ccccc1n2CC(C)C | -0.0624 | – |
| Cc1cccc(NC(=O)c2cc3c(=O)n4ccccc4nc3s2)c1 | 1.17 | – |
| O=[N+]([O-])c1ccccc1C=NNC(=S)NN=Cc1ccccc1[N+](=O)[O-] | -2.73 | – |
| COc1ccc([C@H]2CC(=O)C=C(c3ccc(CNC(=O)OC(C)(C)C)cc3)C2)cc1 | -2.37 | – |
| Cc1ccc(S(=O)(=O)N2CCOCC2)cc1C(=O)OC1CCOC1=O (stereo not drawn) | -2.34 | – |
| N#C/C(N=Nc1ccccc1O)=N\Nc1ccccc1O | 7.46 | – |
| CN(CCC#N)C(=S)Nc1ccc(Oc2ccccc2)cc1 | -1.16 | – |
| COCCNS(=O)(=O)c1cc(OC)c(C)cc1C | 1.42 | – |
| CCCN1CCN(CC(=O)Nc2nncs2)CC1 | 1.56 | – |
| COc1cc(CN2CCNC(=O)C2CC(=O)NCCCC2CCCC2)cc(OC)c1 (stereo not drawn) | -3.3 | – |
| CCc1nnc(NC(=O)CSc2nnnn2-c2cccc(C(C)=O)c2)s1 | -1.2 | – |
| COC(=O)/C(C#N)=C\c1c(OC)[nH]c2ccccc12 | -0.852 | – |
| CCOC(=O)C1=CC[C@@H](c2cc3ccc(OC)cc3n2C)N(S(=O)(=O)c2ccc(C)cc2)[C@H]1C(=O)OCC | -1.93 | – |
| CCOC(=O)c1c(NC(=O)CC2SC(N)=NC2=O)sc2c1CCC(C)C2 (stereo not drawn) | -2.04 | – |
| CN(C)S(=O)(=O)c1ccc(NC(=O)COC(=O)CC2CC3CCC2C3)cc1 (stereo not drawn) | 0.968 | – |
| O=C(NCc1ccc2c(c1)OCO2)c1ccccn1 | -0.59 | – |
| O=C(NCCOc1ccc(F)cc1)C1CCN(S(=O)(=O)c2ccccc2)CC1 | -1.56 | – |
| CC(=O)c1ccc(N2CCN(C(=S)NCc3ccco3)CC2)cc1 | -2.55 | – |
| C=CC1=C(C(=O)O)N2C(=O)[C@@H](NC(=O)/C(=N\O)c3csc(N)n3)[C@H]2SC1 (stereo in doubt) | 1.1 | – |

| SMILES | inhibition [%] | Potency |
| --- | --- | --- |
| Cn1cnc([N+](=O)[O-])c1Sc1ccc(Br)cc1 | -2.59 | – |
| CC(C)c1ccc(C2/C(=C(\O)c3ccc4c(c3)OCCO4)C(=O)C(=O)N2CCN2CCOCC2)cc1 (stereo not drawn) | -0.762 | – |
| COc1ccc2c(ccn2S(=O)(=O)c2ccccc2)c1 | -3.74 | – |
| CCCCn1c(=NC(=O)c2ccco2)c(C(=O)OCC)cc2c(=O)n3cccc(C)c3nc21 | -1.3 | – |
| COc1ccc(/C(C)=N/N2CCOCC2)c(O)c1 | 1.76 | – |
| Fc1ccc(CNc2ccccn2)cc1 | -1.78 | – |
| Cc1nc2nc(C)c(NS(=O)(=O)c3ccc(Cl)cc3)c(=O)n2[nH]1 | -2.34 | – |
| C=CS(=O)(=O)c1ccc(Oc2ccc(S(=O)(=O)C=C)cc2)cc1 | – | 58.5 µM (active) |
| Cc1ccccc1NC(=O)N1CCN(c2ncccn2)CC1 | -1.39 | – |
| O=C1OCC/C1=C\c1ccc(O)cc1 | -2.46 | – |
| O=C(NCCN1CCOCC1)c1ccc2c(c1)N(Cc1ccc(Cl)cc1)CCS2 | 1.95 | – |
| CCC(COC)NC(=O)CCc1nnc(Cc2c[nH]c3ccccc23)o1 (stereo not drawn) | -1.15 | – |
| O=C(CSc1ccc(Cl)cc1)Nc1ccc(C2SCCS2)cc1 | 0.585 | – |
| Cc1cc(C)n(-c2cc(C(=O)O)cc(C(=O)O)c2)n1 | -1.53 | – |
| O=C(Nc1cccc(-c2nn[nH]n2)c1)c1ccc(Cl)s1 | -2.78 | – |
| COc1ccc(C)cc1NC(=O)CSCc1cc(=O)n2c(C)csc2n1 | 0.197 | – |
| CC1(C)S[C@@H]2[C@H](NC(=O)C(C(=O)O)c3ccccc3)C(=O)N2[C@H]1C(=O)O (stereo partly drawn) | -0.669 | – |
| Cc1c(NC(=S)Nc2ccc(Cl)cc2)c(=O)n(-c2ccccc2)n1C | -0.742 | – |
| N/C(=N/OC(=O)c1ccccc1F)c1nonc1N | -2.61 | – |
